Assay results published in PubChem BioAssay AID1117319 (Southern Research Institute, 2015).
Several values for one entry are separate records, joined by “and”; a condition that tells them apart may be missing. Equal entries are not always repeated. The campaign covered roughly 260,000 compounds. About 1,500 (0.58%) were called active. Inconclusive results (about 5%) are left out.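 The calls were made as follows: active = inhibition above a set limit at one or more doses, reproduced on every date tested; inconclusive = results disagree between test dates, or hit never tested in dose response; inactive = the rest.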 Not all results are given here. Measured potencies and affinities stand elsewhere.

These compounds were tested against Virion infectivity factor (Human immunodeficiency virus type 1 group M subtype B (isolate BH10)) + Virion infectivity factor (Human immunodeficiency virus type 1 group M subtype B (isolate BRU/LAI)) + Virion infectivity factor (Human immunodeficiency virus type 1 group M subtype B (isolate PCV12)) + Virion infectivity factor (Human immunodeficiency virus type 1 group M subtype B (isolate HXB2)) + DNA dC->dU-editing enzyme APOBEC-3G (Homo sapiens) (UniProt P69720+P69721+P69722+P69723+Q9HC16) (assay: inhibitors of Vif binding to APOBEC3G peptide, primary screen, biochemical, TR-FRET, GST-Vif 1-94, biotin-A3G peptide, dose response retest (AID 1117319;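 also: Vif residues 1-94 fused to GST binding biotinylated APOBEC3G peptide 110-148; 0% = full assay without inhibitor and 100% = GST in place of GST-Vif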)). Conditions: stronger effect = higher value.

inhibition, inactive:
O=C(CSc1ccc2c(c1)OCCO2)N1CCN(c2ccccc2O)CC1 14.3%
Nc1cc(Cl)ccc1Oc1ccccc1 -0.78%
Nc1cc(Cl)ccc1Oc1ccc(Cl)cc1 14.4%
CC(=O)Nc1ccc(S(=O)(=O)NCCC(=O)N2CCC(Cc3ccccc3)CC2)cc1 -8.11%
CCC(=O)N(CCC1(C(C)C)CCOC(C)(C)C1)Cc1ccco1 (stereo unspecified) 1.68%
CC(C)(C)CN1CCNC(=O)C1CC(=O)NCCN1CCCc2ccccc21 (stereo unspecified) 20.1%
O=C(CC1C(=O)NCCN1Cc1ccccc1)NCCN1CCCCC1=O (stereo unspecified) 4.62%
Cc1ccccc1NC(=O)c1cnn(-c2ccccc2)c1C -7.17%
NC(=S)NCc1cccnc1 -0.39%
CCn1cc(S(=O)(=O)CC(=O)NC2CCCCC2)c2ccccc21 -2.6%
CCOC(=O)N1CCN(S(=O)(=O)c2ccc(C)c(C(=O)NC3CCCCC3)c2)CC1 5.81%
CCNc1ccccc(-c2ccc3ccccc3n2)c1=O 14.5%
c1ccc2nc(-c3ccc4c(c3)OCO4)ccc2c1 5.74%
COc1ccc(NC(=O)c2cc(S(=O)(=O)N3CCCCC3)ccc2N2CCCCC2)cn1 5.2% and 0.78%
COc1ccccc1/C=C/C=N/NC(=O)c1ccncc1 -1.29%
O=C(/C=C/c1ccco1)Nc1ccccn1 1.75%
O=C(N/N=C/C=C/c1ccccc1)c1ccncc1 -6.12%
O=C(c1ccco1)N(c1ccccn1)c1ccccn1 3.18%
Cn1c(=O)c2c(ncn2CC(=O)N/N=C/C=C/c2ccccc2[N+](=O)[O-])n(C)c1=O 10.3%
Cn1c(=O)c2c(ncn2CC(=O)N/N=C/C=C/c2ccccc2)n(C)c1=O 7.57%
O=C(C=Cc1ccco1)c1ccco1 3.42%
O=C(/C=C/c1ccco1)Nc1cccnc1 1%
OC(CNCCNc1ncccc1C(F)(F)F)Cn1ccc2ccccc21 (stereo unspecified) 4.3%
O=C(CNS(=O)(=O)c1ccc(Br)cc1)N1CCN(c2ccc(F)cc2)CC1 -8.26%
O=C(O)CNC(=O)CCn1nnc2ccccc2c1=O -2.36%
CCOc1cccc2sc(NC(=O)c3ccc(Br)s3)nc12 -37.3%
Cc1ccc(NC(=O)CCC(=O)N/N=C/c2cccs2)cc1C -6.77%
Cc1cc(C)n2c(SCCC(C)C)nnc2n1 10.9%
CCOC(=O)Oc1ccc2c(=O)c(Oc3cccc(C)c3)coc2c1 0.27%
CC(=O)N1CCSc2ccc(S(=O)(=O)NCCc3ccc(C)cc3)cc21 2.49%
Cc1ccc(SCc2c(C(=O)N/N=C/c3ccc(C)o3)nnn2-c2nonc2N)cc1 -4.93%
N#Cc1ccc(OCc2cccc(S(=O)(=O)N3CCOCC3)c2)cc1 0.78%
c1ccc(-c2nnc(-c3ccco3)o2)cc1 -6.32%
CC(/C=C/c1ccco1)=N/NC(=O)c1ccc(C)nc1 1.76%
CC(/C=N/NC(=O)c1cccnc1)=C\c1ccco1 28.6%
O=C(N/N=C/C=C/c1ccccc1)c1cccnc1 -6.59%
CC(/C=C/c1ccco1)=N\NC(=O)c1cccc(Cl)c1 -1.59%
CCc1c(C#N)c(SCCC(=O)Nc2cccc(OC)c2)nc2c1C(=O)CC(C)(C)C2 -3.29%
CC(C)(Cc1ccccc1)NC(=O)C(=O)c1cn(CC(=O)N2CCOCC2)c2ccccc12 6.86%
O=C(/C=C/c1ccccc1F)c1cccc([N+](=O)[O-])c1 -5.2%
O=C(CN(C(=O)CNS(=O)(=O)c1ccc(F)cc1)c1ccc(F)cc1)NCc1ccco1 -4.81%
Cc1ccc(/C=N/N2CCN(Cc3ccccc3)CC2)cc1 -2.27%
Cc1ccc(NCc2nnc(SCC(=O)Nc3ncc(C)s3)n2CC2CCCO2)c(C)c1 (stereo unspecified) -1.98%
CC(=O)Nc1ccc(NC(=O)CSc2nnc(CNc3ccc(F)cc3)n2CC2CCCO2)cc1 (stereo unspecified) -7.5%
COC(=O)Cn1ncc2c3ccccc3n(C)c2c1=O 4.81%
COc1ccc(OC)c(S(=O)(=O)N(C(C)=O)c2ccc3oc(=O)sc3c2)c1 13.9%
CC(=O)N(c1ccc2oc(=O)sc2c1)S(=O)(=O)c1ccccc1 7.75% and 2.73%
CCC(C)NC(=O)C1CCC(CNS(=O)(=O)c2ccc3c(c2)CC(C)N3C(C)=O)CC1 (stereo unspecified) 4.98%
CCCOC(=O)c1c(NC(=O)CCC(=O)O)sc2c1CCCCC2 8.05%
Cc1ccc(OCCNC(=O)c2ccccc2N)cc1 8.93%
CC(=O)C1=C(c2ccccc2)NC(=O)NC1c1ccccc1OCC(=O)Nc1ccccc1 (stereo unspecified) -2.45%
S=C(NCCc1ccccc1)Nc1ncccn1 4.03%
O=C(N/N=C/c1ccc[nH]1)c1ccc(COc2cccc3cccnc23)cc1 9.25%
O=C1CCC/C(=N\NC(=O)c2ccc(CSc3cccc4cccnc34)cc2)C1 5.86%
CC(Nc1nc(-c2ccccc2O)nc2ccccc12)c1ccccc1 (stereo unspecified) 4.08%
CCOc1ccc(-c2cc(N3C(=O)Nc4ccccc4N3O)on2)cc1 19.2%
COc1c(O)c(O)c2oc(-c3ccccc3)cc(=O)c2c1OC -3.24%
O=c1cc(-c2ccc(O)cc2)oc2ccc(O)cc12 28.2%
O=C(O)c1ccccc1C(=O)NC1CCCc2ccccc21 (stereo unspecified) -5.37%
Cc1cc(C)c(NC(=O)CN(C)CC(=O)N(C)CC(=O)Nc2c(Cl)cccc2Cl)c(C)c1 -11.3%
COc1ccc(CCNC(=O)COC(=O)/C=C/c2cccs2)cc1 8.83%
Cc1nn(-c2ccccn2)c2c1-c1nc(N)ncc1CC2 5.31%
C=C(C)C1Cc2c(C)nn(-c3ccccn3)c2C1 (stereo unspecified) -1.81%
Nc1nc(SCC(=O)c2c(N)n(Cc3ccccc3)c(=O)[nH]c2=O)n[nH]1 -2.67%
CCCC(=O)NC(Nc1c(C)n(C)n(-c2ccccc2)c1=O)C(Cl)(Cl)Cl (stereo unspecified) -6.76%
COc1ccc(CNS(=O)(=O)c2c(C)[nH]c(C)c2C(=O)N2CCCCC2)cc1 -4.48%
CCOC(=O)Cc1cc(=O)n2[nH]c(C(C)(C)C)cc2n1 2.01%
CCOC(=O)Cc1cc(=O)n2[nH]c(-c3ccccc3)cc2n1 3.98%
O=C1CCCC(O)=C1N=Nc1ccc(Cl)c(Cl)c1 -7.94%
CC1(C)CC(=O)C(N=Nc2ccc(S(=O)(=O)N3CCOCC3)cc2)=C(O)C1 4.95%
CC(=O)N1CCc2cc(N=NC3=C(O)CCCC3=O)ccc21 11.2%
O=C(O)c1cccc(N=NN2CCOCC2)c1 0.39%
O=Cc1cc(N=Nc2cccc(C(=O)O)c2)ccc1O 8.26%
Cc1nc2ccc(N=NC3=C(O)CCCC3=O)cc2s1 19.7%
O=C1CCCC(O)=C1N=Nc1ccc2ncsc2c1 1.8%
O=C1CCCC(O)=C1N=Nc1cccc(S(=O)(=O)N2CCOCC2)c1 -9.52%
Cc1cc(C)c2c(N)c(C(=O)N3CCc4ccccc4C3)sc2n1 2.97%
O=C(CSc1ccccc1C(=O)O)NC12CC3CC(CC(C3)C1)C2 -8.39%
COC(=O)C1=C(C)OC(N)=C(C#N)C1c1ccsc1 (stereo unspecified) -0.64%
COc1ccc(NC(=O)/C=C/c2ccc(C)o2)cc1S(=O)(=O)N1CCOCC1 22.6%
Cc1ccc(/C=C/C(=O)Nc2ccc(S(N)(=O)=O)cc2)o1 5.06%
O=C(/C=C/c1ccc(F)cc1)Nc1cccc(S(=O)(=O)N2CCOCC2)c1 -3.16%
Cc1ccc(/C=C/C(=O)Nc2nnc(C)s2)o1 30.1%
Cc1ccc(/C=C/C(=O)Nc2ccncc2)o1 26.1%
Cc1cnc(NC(=O)/C=C/c2ccc(Br)o2)s1 20.7%
Cc1cc(-c2nnc(CCC(=O)N3CCN(Cc4cccc(F)c4)CC3)o2)c(C)o1 -7.15%
COc1ccc(OC)c(CN2CCN(C(=O)c3cccs3)CC2)c1 1.09%
COc1ccc(Oc2nc(-c3cccnc3)nc3ccccc23)cc1 -18.5%
CCC(OC(=O)c1nsc(Cl)c1Cl)C(=O)NC(C)(C)CC (stereo unspecified) -6.48%
CC(NC(=O)c1cccc(S(=O)(=O)N2CCN(Cc3ccccc3)CC2)c1)c1ccc(Cl)cc1 (stereo unspecified) 3.65%
CCOC(=O)c1cn2nc(Oc3ccc(NC(C)=O)cc3)ccc2n1 -0.1%
CC(NC(=O)c1ccc2nc(Cc3cccc(Cl)c3)oc2c1)c1ccncn1 (stereo unspecified) 0.5%
CN(C)C(=O)CCc1ccc2c3c([nH]c2c1)[C@]1(CCC2CCCC2)[C@@H](C(=O)N2CCOCC2)C[C@H](CC(=O)NCCC2=CCCCC2)C(=O)N1CC3 4.07%
CCOc1ncccc1C(=O)OCC(=O)NC1CCCCCC1 -6.35%
Cc1cc(S(=O)(=O)Nc2ncnc3sccc23)ccc1F 1.05%
CCOC(=O)C(C)/C(C)=N/NC(=O)CCC(=O)Nc1cc(C)ccc1C (stereo unspecified) 3.1%
